In PubChem BioAssay (NCI) one finds growth data, which are given here for eight compounds.

The structures appear in SMILES notation. Compounds without any hit were thinned out: in the full panel of roughly 83,000, 20% have a hit.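 The test compound was applied at a single concentration to cells in 96-well plates for 48 hours, and percent growth was recorded.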 A number with no mark means an inactive call. Calls of active or inactive are those of the source. The calls were made as follows: active = growth percent below 10; inactive = the rest.

Among the test systems are HCT-15 colon; HT29 colon; SNB-75 CNS; SNB-19 CNS; U251 CNS; PC-3 prostate; SK-MEL-5 melanoma; UACC-62 melanoma; LOX IMVI melanoma; SK-MEL-28 melanoma; SK-MEL-2 melanoma; EKVX NSCLC; SN12C renal; UO-31 renal; TK-10 renal; ACHN renal; CAKI-1 renal; A498 renal; CCRF-CEM leukemia; MOLT-4 leukemia.
What all share (test): NCI-60 one-dose screen, 48 h (100 = growth as untreated, 0 = no growth, -100 = all killed)
Holding throughout (conditions): 10 µM unless noted

Consider `NCCCNc1nc2ccccc2c2c(=O)c3cc(Cl)ccc3sc12`, for which the growth with HCT-15 colon is -76.9% (active); in the experiment with HT29 colon, -45.4% (active); in the experiment with SNB-75 CNS, 47.9%; with SNB-19 CNS it was 22.8%; in the experiment with U251 CNS, -95.1% (active); with PC-3 prostate, -18.9% (active). Further, the growth with SK-MEL-5 melanoma was 46.9%; in the experiment on UACC-62 melanoma it was -6.22% (active); in the experiment on LOX IMVI melanoma, -90.5% (active); in the experiment with SK-MEL-28 melanoma it was -30% (active); in the experiment on SK-MEL-2 melanoma, 41%; in the experiment with EKVX NSCLC it was 57.4%. Also, the growth in the experiment with SN12C renal is -66.5% (active); in the experiment with UO-31 renal, -71.7% (active); in the experiment with TK-10 renal, 24.3%; in the experiment on ACHN renal, -37.2% (active); with CAKI-1 renal, 22.1%; with A498 renal it was 70.2%. Besides, the values for the growth in the experiment on CCRF-CEM leukemia and in the experiment with MOLT-4 leukemia were -28.5% (active) and -61.8% (active), respectively.
As for `Nc1nc(N(Cc2ccccc2)c2ccccc2)c2cn[nH]c2n1`, the growth in the experiment on HCT-15 colon is 49.8%; with HT29 colon it was 32.3%; in the experiment on SNB-75 CNS, 56.8%; with SNB-19 CNS, 68.1%; in the experiment with U251 CNS, 42.6%; in the experiment with PC-3 prostate, 74.8%. Moreover, the growth with SK-MEL-5 melanoma is 44.6%; with UACC-62 melanoma, 45.7%; in the experiment with LOX IMVI melanoma, 53%; with SK-MEL-28 melanoma it was 63.4%; in the experiment with SK-MEL-2 melanoma, 111%; in the experiment on EKVX NSCLC, 75.3%. In addition, the growth was 85.8% in the experiment with SN12C renal; 75% in the experiment on UO-31 renal; 92.2% in the experiment on TK-10 renal; 71.2% in the experiment on ACHN renal; 31.9% in the experiment on CAKI-1 renal; 69.9% in the experiment with A498 renal. The growth was 92.6% in the experiment on CCRF-CEM leukemia and 62.2% with MOLT-4 leukemia.
For the compound `Cc1cc(=O)oc2cc(Oc3nc(Br)cn4c(Br)cnc34)ccc12`, the growth in the experiment with HCT-15 colon is 95.6%; in the experiment with HT29 colon it was 99.9%; with SNB-75 CNS, -2.07% (active); in the experiment with SNB-19 CNS it was 74.6%; with U251 CNS, 47.6%; with PC-3 prostate, 82.1%. The growth with SK-MEL-5 melanoma is 40.3%; in the experiment with UACC-62 melanoma it was 85.2%; in the experiment on LOX IMVI melanoma, 74.3%; in the experiment with SK-MEL-28 melanoma, 104%; with SK-MEL-2 melanoma, 78%; in the experiment with EKVX NSCLC it was 75.6%. The growth was 75.8% with SN12C renal; 58.8% in the experiment with UO-31 renal; 114% in the experiment with TK-10 renal; 65.8% in the experiment on ACHN renal; 95.7% in the experiment on CAKI-1 renal; 97.4% in the experiment with A498 renal. Besides, the growth in the experiment on CCRF-CEM leukemia was 106%; in the experiment with MOLT-4 leukemia, 87.5%.
Regarding `COc1cc(/C=C2\C(=O)N(CCCOc3cc(O)c4c(=O)cc(-c5ccccc5)oc4c3)c3ccccc32)cc(OC)c1O`, the growth in the experiment with HCT-15 colon was 42.4%; in the experiment with HT29 colon, -16.1% (active); with SNB-75 CNS, 47.6%; in the experiment on SNB-19 CNS it was 80.6%; in the experiment with U251 CNS, 60.9%; in the experiment on PC-3 prostate, 67%. Moreover, the growth in the experiment with SK-MEL-5 melanoma is 71.9%; in the experiment on UACC-62 melanoma it was 46.8%; in the experiment on LOX IMVI melanoma it was 58.8%; with SK-MEL-28 melanoma, 90.9%; with SK-MEL-2 melanoma, 81.1%; in the experiment on EKVX NSCLC it was 88.4%. For the same compound, the growth with SN12C renal was 91.3%; in the experiment with UO-31 renal, 61.9%; in the experiment on TK-10 renal it was 87%; with ACHN renal, 93.3%; in the experiment on CAKI-1 renal, 85.2%; in the experiment with A498 renal, 91.7%. The growth in the experiment with CCRF-CEM leukemia is 70.2%; in the experiment with MOLT-4 leukemia it was 64.7%.
As for `CCCOC(=O)Nc1nc2ccc(SCC)cc2s1`, the growth in the experiment with HCT-15 colon was 54.3%; in the experiment on HT29 colon, 31.3%; in the experiment with SNB-75 CNS, 90.5%; with SNB-19 CNS, 84.5%; with U251 CNS, 85%; in the experiment with PC-3 prostate it was 80.8%. Further, the growth with SK-MEL-5 melanoma was 83.6%; in the experiment with UACC-62 melanoma, 61.2%; in the experiment on LOX IMVI melanoma, 71.1%; in the experiment on SK-MEL-28 melanoma it was 85.9%; in the experiment on SK-MEL-2 melanoma, 76.2%; in the experiment with EKVX NSCLC, 94.3%. Further, the growth with SN12C renal was 89.6%; with UO-31 renal it was 90.7%; with TK-10 renal it was 84.9%; in the experiment with ACHN renal, 107%; in the experiment on CAKI-1 renal, 79.8%; with A498 renal, 70.7%. Moreover, the growth in the experiment on CCRF-CEM leukemia is 72.1%; in the experiment on MOLT-4 leukemia it was 72.9%.
Consider `C[C@@H]1CN(c2cnc(C(=O)Nc3cc(F)cc4cccnc34)cn2)C[C@H](C)N1`, for which the growth with HCT-15 colon is 35.7%; in the experiment with HT29 colon, 35.5%; in the experiment on SNB-75 CNS, 69%; in the experiment on SNB-19 CNS it was 92.4%; with U251 CNS it was 76.6%; in the experiment on PC-3 prostate it was 21.2%. Also, the growth was 102% in the experiment on SK-MEL-5 melanoma; 94.3% in the experiment on UACC-62 melanoma; 72.7% in the experiment with LOX IMVI melanoma; 94% in the experiment with SK-MEL-28 melanoma; 105% with SK-MEL-2 melanoma; 77% in the experiment on EKVX NSCLC. Moreover, the growth in the experiment with SN12C renal was 83.2%; in the experiment on UO-31 renal, 44.1%; in the experiment on TK-10 renal, 72.2%; in the experiment with ACHN renal it was 32.3%; in the experiment on CAKI-1 renal, 66.2%; in the experiment on A498 renal it was 67.4%. Further, the growth in the experiment with CCRF-CEM leukemia is 26.9%; with MOLT-4 leukemia, 33%.
In the case of `COCCn1cc(-c2nc(-c3c[nH]c4ncccc34)cs2)c2ccccc21`, the growth with HCT-15 colon is 20.3%; with HT29 colon, 50.2%; in the experiment on SNB-75 CNS it was 47.2%; with SNB-19 CNS, 88.6%; with U251 CNS it was 72%; with PC-3 prostate, 33.2%. The growth in the experiment with SK-MEL-5 melanoma is 34.3%; with UACC-62 melanoma, 64.4%; in the experiment with LOX IMVI melanoma it was 66.9%; with SK-MEL-28 melanoma it was 89.4%; with SK-MEL-2 melanoma, 77.5%; in the experiment on EKVX NSCLC, 16.4%. Further, the growth is 77.8% in the experiment with SN12C renal; 41% in the experiment on UO-31 renal; 36.2% with TK-10 renal; 67.6% with ACHN renal; 62.7% with CAKI-1 renal; 44.7% in the experiment with A498 renal. Besides, the growth in the experiment with CCRF-CEM leukemia is 56.6%; in the experiment on MOLT-4 leukemia it was 48.7%.
For `O=C1C=CC2(O)OC/C(=C\c3ccccc3)C(O)=C2C1=O` (stereo not given), the growth with HCT-15 colon was -6.43% (active); in the experiment with HT29 colon, 17.8%; with SNB-75 CNS, 38.8%; in the experiment with SNB-19 CNS, 27.6%; in the experiment with U251 CNS, -35.2% (active); with PC-3 prostate it was 0.717% (active). Moreover, the growth is 31.3% with SK-MEL-5 melanoma; -64.1% (active) with UACC-62 melanoma; -82.8% (active) with LOX IMVI melanoma; 51.9% in the experiment with SK-MEL-28 melanoma; 53.4% in the experiment on SK-MEL-2 melanoma; 54.1% in the experiment with EKVX NSCLC. The growth is -30.7% (active) in the experiment on SN12C renal; -91.5% (active) in the experiment with UO-31 renal; 11.5% with TK-10 renal; -70.5% (active) with ACHN renal; 10.6% with CAKI-1 renal; 108% with A498 renal. The growth with CCRF-CEM leukemia is 2.55% (active); in the experiment with MOLT-4 leukemia, 7.42% (active).
